Reference: PubChem BioAssay (NCATS)
Records with an inconclusive call do not appear. Active and inactive are the calls of the source. Calls follow the shape of the dose curve; as a rule, active = well fitted curve in the direction sought with a large enough effect; inconclusive = small, poorly fitted or top-dose-only effect, or another doubt; inactive = no such curve, though single readings can be large; an effect the other way counts as inactive or inconclusive.

Legend:
[1] = qHTS for ATAD5 Agonist screened against the NCATS CANVASS Library (AID 1347367)
In short: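 Genotoxicity via ATAD5-luciferase luminescence after 16 h compound exposure (11-point series) at 37C in HEK293T-ATAD5 cells. CellTiter-Fluor viability read precedes the luminescence read; MMS serves as positive control.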

[2] = G06 Cancer Cell Toxicity qHTS against the NCATS CANVASS Library (AID 1347368)
In short: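 Quantitative HTS in G06 cells (dog glioma): 72 hr treatment, 11 concentrations, then ATP-based luminescent viability readout; bortezomib 0.1 nM–4.6 uM final as reference.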

[3] = qHTS for ATAD5 Antagonist screened against the NCATS CANVASS Library (AID 1347370)
In short: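 HEK293T-ATAD5 luc reporter, 2000 cells/well; 5hr attach; cpd + 10 uM 5-FUrd; 16hr 37C, 5% CO2. Readouts: CellTiter-Fluor fluorescence (1hr), then Amplite luciferase luminescence (30min RT).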

[4] = J3T Cancer Cell Toxicity qHTS against the NCATS CANVASS Library (AID 1347371); conditions: J3T dog glioma viability, ATP luminescence, 72 h; at 91.4 µM (top of the series)
In short: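 ATP-based cytotoxicity in canine J3T cells: 72 hr exposure at 37C, 11-point titration, CellTiterGlo luminescent detection.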

[5] = biological target: Nuclear receptor subfamily 1 group I member 3 (Homo sapiens) (UniProt Q14994); assay: qHTS for Constitutive Androstane Receptor (CAR) Antagonist screened against the NCATS CANVASS Library (AID 1347372)
Chain of Nuclear receptor subfamily 1 group I member 3 (Homo sapiens) (Q14994 whole entry, looked up): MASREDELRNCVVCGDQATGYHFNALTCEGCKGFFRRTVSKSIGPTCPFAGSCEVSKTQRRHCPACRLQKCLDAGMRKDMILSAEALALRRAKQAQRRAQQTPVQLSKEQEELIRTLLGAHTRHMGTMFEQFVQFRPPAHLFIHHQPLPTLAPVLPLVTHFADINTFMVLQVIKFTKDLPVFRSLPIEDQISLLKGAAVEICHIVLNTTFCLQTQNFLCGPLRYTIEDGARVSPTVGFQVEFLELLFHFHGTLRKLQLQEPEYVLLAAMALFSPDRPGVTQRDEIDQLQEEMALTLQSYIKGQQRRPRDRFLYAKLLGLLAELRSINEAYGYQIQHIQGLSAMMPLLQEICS
In short: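 Antagonist mode: compound added alongside 50 nM CITCO to HepG2-hCAR-CYP2B6 reporter cells, 24hr at 37C. Viability by CellTiter-Fluor fluorescence, then CAR-driven luciferase by ONE-Glo luminescence.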

[6] = biological target: Nuclear receptor subfamily 1 group I member 3 (Homo sapiens) (UniProt Q14994); assay: qHTS for Constitutive Androstane Receptor (CAR) Agonist screened against the NCATS CANVASS Library (AID 1347373)
In short: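 In an 11-point concentration series, compounds were incubated 24hr with HepG2 cells carrying hCAR and a CYP2B6-2.2kb reporter, with PK11195 at 1.5uM final. A CellTiter-Fluor viability read preceded the ONE-Glo luminescence read.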

[7] = 10-beta competent E. coli microbial cell viability qHTS against the NCATS CANVASS Library (AID 1347376)
In short: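 Overnight 37C exposure of 10-beta E. coli (0.2 OD) to an 11-point concentration series; ATP-based luminescence after 20 min room-temperature reagent incubation; daunomycin as control.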

[8] = DH5-alpha competent E. coli microbial cell viability qHTS against the NCATS CANVASS Library (AID 1347377)
In short: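 Overnight incubation at 37C, 5% CO2 of E. coli DH5-alpha (diluted to 0.2 OD) with compounds precedes BacTiter-Glo addition. Luminescence, acquired after 20 min at room temperature, reflects viable-cell ATP.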

[9] = qHTS for H2AX Agonists against the NCATS CANVASS Library (AID 1347378)
In short: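 Phospho-H2AX (S139) in CHO-K1 lysates measured by HTRF, reported as 665/615 nm emission ratio after 24 hr antibody incubation at room temperature. Cells were first treated with a compound series for 3 hr at 37C (0.76% DMSO final).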

[10] = qHTS for Inflammasome Signaling Inhibitors: IL-1-beta AlphaLISA screen against the NCATS CANVASS Library (AID 1347379); conditions: THP-1 LPS/ATP, IL-1B AlphaLISA secretion, 16 h; at 114 µM (top of the series)
In short: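 THP-1, 1 hr compound pre-incubation, then LPS 250 ng/mL + ATP 1.25 mM (final); 16 hr total with compound; IL-1B AlphaLISA, ex 680/em 615 nm; 11-point qHTS, up to 57.5 uM final.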

[11] = qHTS for Antimalaria activity screened against the NCATS CANVASS Library (AID 1347380)
In short: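 Measures proliferation or cytotoxicity against Dd2 blood stages in 72 h cultures, 11-point qHTS dosing, with SYBR Green fluorescence as read-out; dihydroartemisinin titration served as control.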

[12] = Inflammasome Signaling qHTS Counterscreen: IL-1-beta AlphaLISA counterscreen against the NCATS CANVASS Library (AID 1347381)
In short: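 Here, no cellular stimulation occurs; compounds in an 11-point series meet 4 pg purified IL-1-beta directly. Bead-based AlphaLISA detection follows (1 h acceptor/antibody, then 30 min donor, dark, room temperature), with excitation at 680 nm.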

[13] = Cytotoxicity qHTS for assessment of Hepg2 cells membrane integrity screened against the NCATS CANVASS Library (AID 1347387)
In short: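 Membrane damage in HepG2 monolayers was estimated from released LDH, measured with CytoTox-ONE (ex 560/em 590 nm), after 5 hr treatment across 0.59 nM - 46 uM final.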

[14] = qHTS for Activators of p53 Stress Response Pathway screened against the NCATS CANVASS Library (AID 1347388)
In short: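 Beta-lactamase reporter driven by p53 response elements in HCT-116 cells, read as the 460 nm/530 nm emission ratio after CCF4 loading, following 16 h of exposure to an 11-point series. Cell viability was measured in the same wells by CellTiter-Glo luminescence.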

[15] = qHTS assay for small molecule disruptors of mitochondrial membrane potential screened against the NCATS CANVASS Library (AID 1347389)
In short: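 Cells (HepG2) seeded the day before received compound or DMSO for 1 hr, then Mito-MPS dye for 30 min at 37C; emission at 590 nm over 535 nm gave the polarization signal.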

[16] = Secretion counterscreen for inhibitors of the SERCaMP assay screened against the NCATS CANVASS Library (AID 1347390)
In short: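 Counterscreen for secretory-pathway interference: after 4 h attachment, SH-SY5Y-GLuc cells were exposed 20 hours to compounds (final 0.001 - 77 uM), then coelenterazine added and GLuc luminescence recorded; Brefeldin A served as control.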

[17] = qHTS for activators of Nrf2/ARE signaling pathway screened against the NCATS CANVASS Library (AID 1347391)
In short: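 Activation of Nrf2/ARE was scored in ARE-bla HepG2 cells after 16 h compound exposure using CCF4 beta-lactamase fluorescence ratio readings.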

[18] = qHTS for activators of dead-cell proteases activity screened against the NCATS CANVASS Library (AID 1347392)
In short: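 Luminescent dead-cell protease readout (AAF-aminoluciferin, 15 min, room temperature) after 5 h compound treatment of HepG2 cells (2000/well, pre-attached 18 h). Eleven concentrations.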

[19] = Vero-766 cells viability qHTS against the NCATS CANVASS Library: Counterscreen for Zika virus inhibition assay (AID 1347394)
In short: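 CellTiter Glo luminescence measured cytotoxicity after 72 h at 37C in uninfected Vero 766 cells, plated at 1000 cells/well. Compounds were applied in an 11-point series. Wells without cells defined 100% inhibition.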

[20] = qHTS for inhibitors of Wild type Zika virus screened against the NCATS CANVASS Library (AID 1347396)
In short: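 Vero 766 cells, 1000/well, o/n attach; cpds pin-transferred (11-pt qHTS); WT Zika added; 72 h, 37C, 5% CO2; CellTiter Glo lumi. Uninfected + vehicle = 100% inhibition.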

Measured: outcome

NCCc1ccc(O)cc1
inactive: all assays above
